Growth data for twelve compounds are collected here from PubChem BioAssay (NCI).

This is part of a sample that, as a whole, favours compounds with a hit. Of some 83,000 tested, about 20% had one in any assay.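 Note: values are percent growth. 100 is the growth of untreated cells, values between 100 and 0 indicate rising inhibition; between -100 and 0 indicates cell death.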 Unmarked numbers belong to inactive results. Calls of active or inactive are those of the source. How the source made its calls: active means growth percent below 10; inactive means the rest.

Test systems include NCI-H23 lung; NCI-H226 lung; HOP-62 NSCLC; NCI-H460 lung; HOP-92 NSCLC; NCI-H522 lung; 786-0 renal; COLO 205 colon; A549/ATCC NSCLC.
Experiment in all cases: NCI-60 one-dose screen, 48 h (100 = growth as untreated, 0 = no growth, -100 = all killed)
What all share (conditions): 10 µM unless noted

Consider `Cn1c(=O)c(C#N)c(-c2ccco2)n2c(S(=O)(=O)Cc3ccccc3)nnc12`, for which the growth in the test on NCI-H23 lung is 94.3%; with NCI-H226 lung, 122%; in the test on HOP-62 NSCLC, 104%; in the test with NCI-H460 lung it was 79.9%; in the test on HOP-92 NSCLC, 92.8%; in the test on NCI-H522 lung it was 81.2%. Moreover, the growth is 81.1% in the test on 786-0 renal and 111% in the test with COLO 205 colon.

As to `C=C(C)[C@@H]1CC[C@]2(C(=O)N3CCN(C)CC3)CC[C@]3(C)[C@H](CC[C@@H]4[C@@]5(C)C/C(=C/c6ccncc6)[C@H](O)C(C)(C)[C@@H]5CC[C@]43C)[C@@H]12`, the growth in the test with NCI-H23 lung is 4.32% [100 µM] (active); in the test on NCI-H226 lung, -51% [100 µM] (active); with HOP-62 NSCLC it was -38.6% [100 µM] (active); with NCI-H460 lung, -67.4% [100 µM] (active); with HOP-92 NSCLC, -39.3% [100 µM] (active); in the test on NCI-H522 lung, -46.3% [100 µM] (active). Also, the growth is 16.2% [100 µM] in the test with A549/ATCC NSCLC, -90.8% [100 µM] (active) with 786-0 renal and -74.8% [100 µM] (active) in the test with COLO 205 colon.

With `O=C(CCNCc1ccccc1)c1ccccc1`, the growth was 106% in the test with NCI-H23 lung; 102% with NCI-H226 lung; 104% in the test on HOP-62 NSCLC; 110% with NCI-H460 lung; 120% in the test with HOP-92 NSCLC; 101% with NCI-H522 lung. The growth is 101% in the test with A549/ATCC NSCLC, 108% in the test on 786-0 renal and 111% in the test on COLO 205 colon.

In the case of `CCOC(=O)c1cc(C(=O)c2ccc(OC)c(OC)c2)n2ccc(-c3ccccn3)cc12`, the growth was 78% in the test with NCI-H23 lung; 49.9% in the test on NCI-H226 lung; 53.1% in the test with HOP-62 NSCLC; 17.9% in the test on NCI-H460 lung; 41.6% with HOP-92 NSCLC; -3.85% (active) in the test on NCI-H522 lung. Besides, the growth in the test with A549/ATCC NSCLC was 47.5%; in the test on 786-0 renal, 101%; in the test with COLO 205 colon, 65.5%.

With `CC1Cc2ccc(OCCN(C)C)cc2C1=O` (stereo unspecified), the growth was 103% in the test with NCI-H23 lung; 99% with NCI-H226 lung; 96.4% with HOP-62 NSCLC; 105% in the test on NCI-H460 lung; 82.1% in the test with HOP-92 NSCLC; 106% with NCI-H522 lung. The growth was 88.9% in the test on A549/ATCC NSCLC, 101% in the test with 786-0 renal and 105% in the test on COLO 205 colon.

For `COc1ccc(C=C2c3ccccc3-c3ccccc32)cc1`, the growth was 67.6% in the test with NCI-H23 lung; 68.6% in the test on NCI-H226 lung; 55.2% with HOP-62 NSCLC; 30.6% in the test on NCI-H460 lung; 67.3% in the test with HOP-92 NSCLC; 13.7% in the test on NCI-H522 lung. Further, the growth in the test on A549/ATCC NSCLC was 52.2%; with 786-0 renal, 58.5%; with COLO 205 colon, 29.6%.

Consider `CC1Cc2c(ncnc2-n2cnc3ccccc32)N(C)c2ccccc21` (stereo unspecified), for which the growth was 48.5% in the test with NCI-H23 lung; 58.6% in the test on NCI-H226 lung; 32.3% in the test on HOP-62 NSCLC; 18.7% with NCI-H460 lung; 36.3% in the test with HOP-92 NSCLC; 20% with NCI-H522 lung. Moreover, the growth with A549/ATCC NSCLC was 39.3%; in the test on 786-0 renal, 39.2%; in the test on COLO 205 colon, 20.9%.

Turning to `CCN(CC)c1cc(N)c(Cc2c(N)cc(N(CC)CC)cc2Cl)c(Cl)c1`, the growth in the test on NCI-H23 lung was 11.1%; with NCI-H226 lung, 45.6%; in the test with HOP-62 NSCLC, 51.8%; in the test with NCI-H460 lung, 35%; in the test on HOP-92 NSCLC it was 26.1%; in the test with NCI-H522 lung, -3.79% (active). The growth in the test with A549/ATCC NSCLC was 47%; in the test on 786-0 renal, 74.3%; in the test with COLO 205 colon, 21.4%.

In the case of `COc1cc(NN=C(c2ccc(O)cc2)c2ccc(O)cc2)c([N+](=O)[O-])cc1[N+](=O)[O-]`, the growth with NCI-H23 lung is 5.6% (active); in the test with NCI-H226 lung, 110%; in the test on HOP-62 NSCLC, -1.66% (active); in the test with NCI-H460 lung, 1.73% (active); with HOP-92 NSCLC, 70.2%; with NCI-H522 lung, -49.9% (active). Also, the growth in the test with A549/ATCC NSCLC is -5.34% (active); in the test with 786-0 renal, -29.5% (active); in the test on COLO 205 colon, 12.7%.

As to `COc1cc(C(=O)/C=C/c2c(-c3ccc(F)cc3)nc3sccn23)cc(OC)c1OC`, the growth with NCI-H23 lung was 56.5%; in the test with NCI-H226 lung it was 76.1%; in the test with HOP-62 NSCLC, 61.3%; with NCI-H460 lung it was -1.39% (active); in the test on HOP-92 NSCLC, -14.9% (active); in the test with NCI-H522 lung, -18.2% (active). For the same compound, the results for the growth in the test with 786-0 renal and with COLO 205 colon were 61.5% and 12.3%, respectively.

As to `CC[C@]12C=CCN3CC[C@@]4(c5ccc(OC)cc5N(C)[C@H]4[C@@](O)(C(=O)OC)[C@@H]1OC(=O)CCC(=O)O[C@H]1CC[C@H]4[C@@H]5CCC6=CC(=O)CC[C@@H]6[C@H]5CC[C@]14C)[C@@H]32`, the growth is 12.9% [100 µM] with NCI-H23 lung; -18.3% [100 µM] (active) in the test on NCI-H226 lung; 21.9% [100 µM] in the test with HOP-62 NSCLC; 1.51% [100 µM] (active) in the test on NCI-H460 lung; -20.3% [100 µM] (active) in the test with HOP-92 NSCLC; 3.35% [100 µM] (active) in the test on NCI-H522 lung. For the same compound, the growth in the test with A549/ATCC NSCLC was 14.5% [100 µM]; in the test on 786-0 renal, 10.2% [100 µM]; with COLO 205 colon it was -87.6% [100 µM] (active).

With `CCn1cc(-c2[nH]c(=S)ncc2-c2ccc(Cl)cc2)c(-c2ccc(Br)cc2)n1`, the growth in the test with NCI-H23 lung was 85.8%; with NCI-H226 lung, 94%; in the test on HOP-62 NSCLC, 61.6%; in the test with NCI-H460 lung, 58.5%; in the test on HOP-92 NSCLC it was 104%; in the test on NCI-H522 lung, 58.5%. Also, the values for the growth in the test with A549/ATCC NSCLC, in the test on 786-0 renal and in the test on COLO 205 colon were 72.2%, 101% and 94%, respectively.
